Bioassay records deposited in PubChem BioAssay by National Center for Advancing Translational Sciences (NCATS).
This is a sample that favours compounds with a hit; in the whole collection about 2.5% have one here.
Pol kappa inh: blocks human DNA polymerase kappa activity | Q9UBT6 | purified Pol kappa, fluorescent DNA synthesis assay, 10 min | Potency, µM (top dose mostly 107 µM), inactives show top-dose activity, negative = inhibition, most hits filed as inhibitors | hit rate 0.53% among 400,000; also: % is scaled to controls: 0 for no effect and ±100 for the full control effect
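10 nM Pol kappa preincubated 15 min at room temperature with compounds, then reaction started with substrate at 50 nM final. Fluorescence read kinetically at 0 and 10 min; buffer-only wells served as negative control.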
L3MBTL1 inh: L3MBTL1 (human) inhibition; Q9Y468; AlphaScreen L3MBTL1–H3K9me1 peptide binding; Potency, µM (titrated, usually from 57.1 µM), for inactives: at the top dose activity, negative = inhibition, actives largely listed as inhibitors; hit rate 0.66% among 230,000; also: % is scaled to controls: 0 for no effect and ±100 for the full control effect; nearly all actives have a fitted effect of over 60% in size
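AlphaScreen assay: L3MBTL1 (50 nM final) was preincubated 30 min at room temperature with biotinylated H3(1-15)K9me1 peptide (75 nM final), then 30 min with library compounds; streptavidin donor and nickel chelate acceptor beads (10 ug/mL final) added, 30 min dark.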
Pol beta inh: inhibitors of human DNA polymerase beta. P06746. Pol beta primer extension/strand displacement, fluorescence kinetic. Potency, µM (highest dose often 114 µM), without a hit: at the top dose activity change, negative = inhibition, usual class: inhibitors. hit rate 1.3% among 340,000. AID 485314; also: % is scaled to controls: 0 for no effect and ±100 for the full control effect
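Reaction started by 50 nM substrate onto compound-treated Pol beta (10 nM, 15 min preincubation, room temperature); plates read at 0 min and 10 min. Normalized concentration-effect data fitted by four-parameter Hill equation.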
POLI inh: inhibitors of human DNA polymerase iota | Q9UNA4 | Pol iota fluorescent replication assay, 10 min | Potency, µM (series often up to 115 µM), inactives show at the top dose activity, negative = inhibition, most hits filed as inhibitors | hit rate 1% among 390,000 | AID 588590
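Pol iota at 10 nM preincubated 15 min with compounds at room temperature; reaction started with fluorescent substrate, 50 nM final. Fluorescence read kinetically at 0 and 10 min; buffer-only wells as negative control.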
APE1 inh: inhibitors of human APE1 endonuclease; P27695; recombinant APE1, TAMRA/BHQ-2 abasic DNA cleavage fluorescence; Potency, µM (top dose mostly 65.8 µM), inactives show at the top dose activity change, negative = inhibition, actives largely listed as inhibitors; hit rate 0.35% among 350,000; AID 2517;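 also: plate controls were vehicle for no effect and reference inhibitor for full effect; nearly all actives have a fitted effect of over 55% in size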
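Substrate: short duplex with […] THF abasic site, 5'-TAMRA and 3'-BHQ-2, 50 nM final. APE1 at 0.75 nM, preincubated 15 min RT with compound. Fluorescence increase from first to third read measured activity.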
Pol eta inh: inhibitors of human DNA polymerase eta | Q9Y253 | recombinant Pol eta, fluorescent DNA replication assay | Potency, µM (series often up to 114 µM), inactives show top-dose activity change, negative = inhibition, most hits filed as inhibitors | hit rate 1.2% among 390,000; also: % is scaled to controls: 0 for no effect and ±100 for the full control effect
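Pol eta (10 nM) was preincubated with compounds for 15 min at room temperature, after which fluorescent replication substrate (50 nM final) was added to start the reaction. Fluorescence was read kinetically at 0 and 10 min.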
Numbers without * were called inactive; ! = not active in a repeat; [ ] = dose if it differs, or a comment. Calls follow the shape of the dose curve; as a rule, active = well fitted curve in the direction sought with a large enough effect; inconclusive = small, poorly fitted or top-dose-only effect, or another doubt; inactive = no such curve, though single readings can be large; an effect the other way counts as inactive or inconclusive. Potency is read from the fitted curve at half-maximal effect.

Screening CN1CC(O)C2=CC(=O)C(=O)C=C21 (configuration not stated) returned Pol kappa inh 0.32µM* and APE1 inh 0.4µM*.
`Cc1cccc(C(=O)Nc2nnc(S(=O)(=O)N3CCC(C)CC3)s2)c1` gave Pol kappa inh -7%, Pol beta inh -6%, POLI inh -6%, APE1 inh 37% and Pol eta inh 79µM*!.
O=C(CCn1cccc1)NCc1ccc2c(c1)OCO2 was read as Pol kappa inh inconclusive, L3MBTL1 inh -13%, Pol beta inh 50µM*, POLI inh inconclusive, APE1 inh inconclusive and Pol eta inh inconclusive.
Screening COc1ccc(C(=O)COC(=O)c2ccc3c(c2)OCO3)c(OC)c1 returned Pol kappa inh inconclusive, L3MBTL1 inh -13%, POLI inh 79µM*, APE1 inh 5% and Pol eta inh inconclusive.
Screening Cc1ccc2oc(-c3cccc(NC(=O)COc4ccc(Cl)cc4C)c3C)nc2c1 returned Pol kappa inh 10% and POLI inh 16%.
Screening COc1cc(/C=C2/C(=O)NN(c3cccc(C)c3)C2=O)ccc1OC(=O)c1ccco1 returned Pol kappa inh -11%, L3MBTL1 inh -11%, Pol beta inh -24%, POLI inh inconclusive, APE1 inh 4% and Pol eta inh 28µM*.
For CC1(C)Cc2nc3sc4c(SCC(=O)NCc5ccco5)ncnc4c3cc2CO1 the results were Pol kappa inh -10%, Pol beta inh inconclusive, POLI inh -16%, APE1 inh -9% and Pol eta inh 22µM*.
`O=C(O)c1ccc(-n2ncc3c2/C(=C/c2cccc([N+](=O)[O-])c2)CC3)cc1` gave Pol kappa inh -9%, Pol beta inh 1%, POLI inh inconclusive, APE1 inh inconclusive and Pol eta inh 50µM*.
COc1cccc(/C=C2\Oc3cc(OCC(=O)N4Cc5ccccc5C[C@H]4C(=O)O)ccc3C2=O)c1 was read as Pol kappa inh -31%, Pol beta inh 2%, POLI inh inconclusive, APE1 inh -20% and Pol eta inh 50µM*.
CC(OC(=O)c1ccc(-n2cnnn2)cc1)C(=O)Nc1ccc(F)c(F)c1F (configuration not stated) was read as Pol kappa inh inconclusive, L3MBTL1 inh -3%, POLI inh 40µM*, APE1 inh -2% and Pol eta inh 56µM*.
`COc1cc2c(NC3CCN(C)CC3)nc(N3CCCN(C)CC3)nc2cc1OCCN(C)C` gave Pol kappa inh -7% and POLI inh inconclusive.
`O=C(CSc1nnc(SCc2cccc3ccccc23)s1)N=Nc1c(O)[nH]c2ccccc12` gave L3MBTL1 inh -20%, Pol beta inh 13µM* and APE1 inh 3%.
Screening C[C@H]1CC[C@H]2C(=O)N3[C@H](c4ccc(Br)cc4)[C@@H](C)CC[C@H]3C(=O)N2[C@@H]1c1ccc(Br)cc1 returned APE1 inh 1%[12.4 µM].
For COc1cc(C2CC(=O)Oc3cc(C)c(Cl)cc32)cc(OC)c1OC (configuration not stated) the results were Pol kappa inh -13% and APE1 inh inconclusive.
O=C(Nc1ccc(-n2nncc2-c2ccco2)cc1)c1cccc(F)c1 was read as Pol kappa inh -17%, L3MBTL1 inh -10%, Pol beta inh -2%, POLI inh inconclusive, APE1 inh -4% and Pol eta inh -7%.
Screening Nc1c(Br)cc(Br)c2cccnc12 returned Pol kappa inh 4% and POLI inh 8.9µM*.
For CCOC(=O)C1=C(C)N(c2ccc(C)c(C)c2)C(=O)/C1=C\c1ccco1 the results were Pol kappa inh -5%, L3MBTL1 inh -7%, Pol beta inh 28%, POLI inh 12%, APE1 inh -3% and Pol eta inh -14%.
`Cc1cc(NC(=O)CN2CCC(C)CC2)nc2c1c(=O)oc1ccccc12` gave Pol kappa inh 89µM*, Pol beta inh -1%, POLI inh inconclusive and Pol eta inh -17%.
`COc1ccccc1N1CCN(Cc2cc(COC(C)C)c3cccnc3c2O)CC1` gave Pol kappa inh 5%, Pol beta inh 43%, POLI inh -14% and Pol eta inh -17%.
`Cc1cc(Br)ccc1NC(=O)COC(=O)c1ccccc1OCC(N)=O` gave Pol kappa inh -6% and POLI inh 3%.
Screening O=c1cc(-c2ccc(O)c(O)c2)oc2cc(OC3OC(CO)C(O)C(O)C3O)cc(O)c12 (configuration not stated) returned Pol kappa inh 0.89µM* and APE1 inh inconclusive.
O=C(COC(=O)/C=C/c1cccc(F)c1)Nc1ccc(Cl)cn1 was read as Pol kappa inh -13%, L3MBTL1 inh 11%, Pol beta inh -2%, POLI inh 117%, APE1 inh -3% and Pol eta inh -10%.
For Cc1cccc(N(C)C(=O)CSc2nc3ncccc3o2)c1 the results were Pol kappa inh 5%, Pol beta inh 9%, POLI inh 5% and Pol eta inh -8%.
Screening Cc1nnc(SCc2ccc(CSc3nnc(C)c(=O)[nH]3)cc2)[nH]c1=O returned Pol kappa inh -11%, Pol beta inh inconclusive, POLI inh inconclusive, APE1 inh 15% and Pol eta inh 79µM*.
`CC(C)(O/N=C(\C(=O)N[C@@H]1C(=O)N2C(C(=O)[O-])=C(C[n+]3ccccc3)CS[C@H]12)c1csc(N)n1)C(=O)O` gave APE1 inh -14%[21 µM].
For NS(=O)(=O)c1cccc(NC(=O)CSc2nc3nc(-c4cccs4)cc(C(F)(F)F)c3c(=O)[nH]2)c1 the results were Pol kappa inh -15%, L3MBTL1 inh -3%, Pol beta inh 3%, POLI inh -16%, APE1 inh 2% and Pol eta inh 40µM*.
`O=C(CSc1ccccc1)NCc1ccco1` gave Pol kappa inh -12%, L3MBTL1 inh -5%, Pol beta inh 4%, POLI inh -8%, APE1 inh 14% and Pol eta inh inconclusive.
`O=C(C[n+]1ccc(C(=O)N/N=C/c2ccc(O)cc2)cc1)c1ccccc1` gave Pol kappa inh -13%, Pol beta inh 56µM*, POLI inh 38%, APE1 inh -7% and Pol eta inh inconclusive.
